From PubChem BioAssay (Tox21)
Records with an inconclusive call do not appear. Active and inactive are the calls of the source. Unless noted, calls come from the whole dose curve; as a rule, active = well fitted curve in the direction sought with a large enough effect in the repeat runs; inconclusive = weak or mixed curves; inactive = no such curve, though single readings can be large; an effect the other way counts as inactive or inconclusive.

Columns and labels:
[1] = qHTS assay to identify small molecule HDAC inhibitors - cell viability counter screen (AID 1259365); settings: HCT-116 viability, CellTiter-Glo ATP luminescence, 2 h; series mostly up to 92.4 µM; note: nearly all actives have a fitted effect of over 50% in size
Outline: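 Wild-type HCT-116 cells were seeded at 1,500 per well, incubated overnight at 37 C, then exposed to compounds in DMSO for 2hr. Viability was read by CellTiter-Glo luminescence after 30min at room temperature.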

[2] = qHTS assay to identify small molecule agonists of the sonic hedgehog signaling (Shh) pathway - cell viability counter screen (AID 1259366); settings: NIH/3T3 Gli1-Luc viability, CellTiter-Fluor, 24 h; series mostly up to 92.4 µM; note: nearly all actives have a fitted effect of over 50% in size
Outline: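 NIH/3T3-derived 3T3 Gli1-Luc cells (stable Gli1-responsive firefly luciferase reporter) were seeded, rested 4 hr at 37 C/5% CO2, then exposed to compounds in DMSO for 24 hr; viability was read by CellTiter-Fluor fluorescence in the same wells.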

[3] = qHTS assay to identify small molecule antagonists of the sonic hedgehog signaling (Shh) pathway - cell viability counter screen (AID 1259367); settings: NIH/3T3 Gli1-Luc viability, CellTiter-Fluor, 24 h; series mostly up to 92.4 µM; note: nearly all actives have a fitted effect of over 55% in size
Outline: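 NIH/3T3-derived Gli1-Luc reporter cells, 2,000/well, plated 4 hr before compound addition, then stimulated with conditioned medium for 24 hr at 37C. Viability measured in the same wells by CellTiter-Fluor fluorescence, reagent added at 23 hr for 1 hr.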

[4] = qHTS assay to identify small molecule antagonists of the sonic hedgehog signaling (Shh) pathway (AID 1259369; calls by dose curve; note: nearly all actives have a fitted effect of over 45% in size); settings: NIH/3T3 Gli1-Luc reporter, Shh antagonist, luminescence 24 h; series mostly up to 92.4 µM
Outline: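 Inhibition of Shh signalling is measured as reduced Gli1-response-element firefly luciferase output in an NIH/3T3-derived stable reporter clone stimulated with conditioned medium for 24hr.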

[5] = target: Estrogen receptor beta (Homo sapiens) (UniProt Q92731); assay: qHTS assay to identify small molecule agonists of the estrogen receptor beta (ER-beta) signaling pathway (AID 1259377; active = well fitted activation curve with a large enough effect in the signal ratio in the repeat runs, not every such curve was filed as active; the % refers to the signal ratio); settings: ER-beta-UAS-bla HEK293T, beta-lactamase FRET ratio, 16 h; series mostly up to 92.4 µM
Outline: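 ER-beta-UAS-bla HEK293T (GripTite) cells carrying a UAS-driven beta-lactamase reporter, in medium with 2% charcoal-stripped FBS, were exposed to compounds for 16 hr at 37C; LiveBLAzer B/G FRET substrate was then added and fluorescence read after 2 hours at room temperature.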

[6] = target: Estrogen receptor beta (Homo sapiens) (UniProt Q92731); assay: qHTS assay to identify small molecule antagonists of the estrogen receptor beta (ER-beta) signaling pathway (AID 1259378; active = well fitted inhibition curve with a large enough effect in the signal ratio in the repeat runs, not every such curve was filed as active; the % refers to the signal ratio); settings: ER-beta-UAS-bla HEK293T, beta-lactamase FRET ratio, 16 h; series mostly up to 92.4 µM
Outline: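 ER-beta-UAS-bla HEK293T cells in 2% charcoal-stripped FBS medium treated with compound plus 1nM final 17-beta-estradiol for 16 hr at 37C. Beta-lactamase reporter read by FRET substrate fluorescence after 2 hours at room temperature.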

[7] = qHTS assay to identify small molecule agonists of the androgen receptor (AR) signaling pathway in the presence of an antagonist - cell viability counter screen (AID 1259379); settings: MDA-kb2 viability, CellTiter-Fluor, 16 h; series mostly up to 92.4 µM;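 note: MDA-kb2 human breast cancer cells carrying an MMTV luciferase reporter; nearly all actives have a fitted effect of over 25% in size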
Outline: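 Fluorescence from CellTiter-Fluor, added after 15 hr and read 1 hr later, gave cell viability. Cells were MDA-kb2 exposed to compounds (15 concentrations) in the presence of 3.0uM nilutamide at 37C, 0% CO2.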

[8] = qHTS assay to identify small molecule agonists of the estrogen receptor beta (ER-beta) signaling pathway - cell viability counter screen (AID 1259380); settings: ER-beta-bla HEK293T viability, CellTiter-Glo luminescence, 16 h; series mostly up to 92.4 µM; note: nearly all actives have a fitted effect of over 30% in size
Outline: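 Same-well viability counter screen. Cells: ER-beta-UAS-bla HEK293T, plated 6 hr before compound, in 2% charcoal-stripped FBS. Compound exposure 16 hr, 37C; viability by CellTiter-Glo luminescence after 30 min at room temperature.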

[9] = target: Androgen receptor (Homo sapiens) (UniProt P10275); assay: qHTS assay to identify small molecule agonists of the androgen receptor (AR) signaling pathway in the presence of an antagonist (AID 1259381; calls by dose curve; note: nearly all actives have a fitted effect of over 15% in size); settings: MDA-kb2 MMTV-luciferase, AR agonist + nilutamide, 16 h; series mostly up to 92.4 µM
Outline: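 Cells are MDA-kb2 (human breast carcinoma, MMTV-luc, AR/GR responsive). Nilutamide is present at 3.0uM final throughout; compounds are added at 15 concentrations and incubated 16hr at 37C before ONE-Glo luminescence detection.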

[10] = qHTS assay to identify small molecule agonists of the sonic hedgehog signaling (Shh) pathway (AID 1259368; calls by dose curve; note: nearly all actives have a fitted effect of over 15% in size); settings: NIH/3T3 Gli1-Luc reporter, luciferase, 24 h; series mostly up to 92.4 µM
Outline: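 Steps: seed 3T3 Gli1-Luc cells, incubate 4 hr at 37 C, pin-transfer compounds in DMSO alongside a positive control, incubate 24 hr, add luciferase detection reagent, wait 30 min at room temperature, read luminescence.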

Measured: Potency

Chain of Estrogen receptor beta (Homo sapiens) (Q92731 whole entry, looked up): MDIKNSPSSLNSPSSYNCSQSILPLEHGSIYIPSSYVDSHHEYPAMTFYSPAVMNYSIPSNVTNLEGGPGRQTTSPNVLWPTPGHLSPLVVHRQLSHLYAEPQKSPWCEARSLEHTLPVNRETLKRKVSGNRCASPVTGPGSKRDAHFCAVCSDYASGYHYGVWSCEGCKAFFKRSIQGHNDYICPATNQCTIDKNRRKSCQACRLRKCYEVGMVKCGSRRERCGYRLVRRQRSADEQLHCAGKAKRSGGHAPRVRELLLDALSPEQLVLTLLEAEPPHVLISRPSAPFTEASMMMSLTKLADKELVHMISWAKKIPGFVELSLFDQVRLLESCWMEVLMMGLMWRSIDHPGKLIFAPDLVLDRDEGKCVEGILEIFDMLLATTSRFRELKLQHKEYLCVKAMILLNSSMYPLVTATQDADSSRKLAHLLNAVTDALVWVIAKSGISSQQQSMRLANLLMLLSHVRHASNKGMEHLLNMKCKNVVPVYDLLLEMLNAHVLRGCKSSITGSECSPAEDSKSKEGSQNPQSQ
Chain of Androgen receptor (Homo sapiens) (P10275 whole entry, looked up): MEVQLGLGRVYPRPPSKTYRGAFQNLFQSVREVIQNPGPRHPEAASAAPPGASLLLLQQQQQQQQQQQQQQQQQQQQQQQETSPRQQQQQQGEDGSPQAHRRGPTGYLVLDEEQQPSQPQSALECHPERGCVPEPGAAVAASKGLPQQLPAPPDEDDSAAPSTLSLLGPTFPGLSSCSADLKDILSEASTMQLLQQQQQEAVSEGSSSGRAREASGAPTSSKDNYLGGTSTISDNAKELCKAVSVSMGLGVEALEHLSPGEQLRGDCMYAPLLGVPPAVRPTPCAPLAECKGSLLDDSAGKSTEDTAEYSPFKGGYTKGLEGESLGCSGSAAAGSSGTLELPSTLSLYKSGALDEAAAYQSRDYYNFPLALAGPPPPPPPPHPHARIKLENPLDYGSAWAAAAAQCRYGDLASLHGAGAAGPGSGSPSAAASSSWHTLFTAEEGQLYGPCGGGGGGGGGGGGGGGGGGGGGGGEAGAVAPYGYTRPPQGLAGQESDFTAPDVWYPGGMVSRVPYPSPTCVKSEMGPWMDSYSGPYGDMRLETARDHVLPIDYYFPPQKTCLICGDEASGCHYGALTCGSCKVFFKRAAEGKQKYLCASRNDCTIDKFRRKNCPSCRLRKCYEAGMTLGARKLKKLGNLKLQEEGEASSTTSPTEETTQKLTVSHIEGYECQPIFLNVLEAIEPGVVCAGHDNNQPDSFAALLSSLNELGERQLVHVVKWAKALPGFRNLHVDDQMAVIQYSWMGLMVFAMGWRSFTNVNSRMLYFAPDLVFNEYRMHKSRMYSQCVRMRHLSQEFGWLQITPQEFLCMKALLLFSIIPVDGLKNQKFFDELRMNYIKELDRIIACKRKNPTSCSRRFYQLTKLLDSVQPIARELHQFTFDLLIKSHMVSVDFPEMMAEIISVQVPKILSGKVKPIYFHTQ

C=CCCCCCCCCOC(C)=O
inactive: [1] | [2] | [3] | [4] | [5] | [6] | [7] | [8]

Nc1ccc(C(=O)NCC(=O)O)cc1
inactive: [1] | [2] | [3] | [4] | [5] | [7] | [8]

CC(=O)/C=C/C=C1/C2CCC(C2)C1(C)C (centres undefined)
inactive: [1] | [2] | [3] | [4] | [7] | [8] | [9]

CCOC(=O)CC
inactive: [1] | [2] | [3] | [4] | [5] | [7]

Cc1ccc(NC(N)=O)cc1
inactive: [1] | [2] | [3] | [4] | [5] | [6] | [7] | [8]

CCCCCCCCCCCCCCCC/C=C/C1CC(=O)OC1=O (centres undefined)
inactive: [1] | [2] | [3] | [10] | [5] | [6] | [7] | [8]
